Consider ten molecules from ChEMBL document CHEMBL3988442, “University of Dundee, Small-Polar-MMV Screening Library” (2021).

Holding throughout (parameters): scale not given: direction of the effect not stated beside the values
The target in experiment [1] is Protein translocase subunit SecA (Escherichia coli (strain K12)) (UniProt P10408). The experiment in a line: Assay to Identify E. coli SecA ATPase Inhibitors. The class given is functional. Particulars: 30 µM.
Experiment [2] deals with T1, Ubiquitin-activating enzyme e1, putative (Leishmania donovani (strain BPK282A1)) (UniProt E9BSI1).
T1 sequence (whole entry): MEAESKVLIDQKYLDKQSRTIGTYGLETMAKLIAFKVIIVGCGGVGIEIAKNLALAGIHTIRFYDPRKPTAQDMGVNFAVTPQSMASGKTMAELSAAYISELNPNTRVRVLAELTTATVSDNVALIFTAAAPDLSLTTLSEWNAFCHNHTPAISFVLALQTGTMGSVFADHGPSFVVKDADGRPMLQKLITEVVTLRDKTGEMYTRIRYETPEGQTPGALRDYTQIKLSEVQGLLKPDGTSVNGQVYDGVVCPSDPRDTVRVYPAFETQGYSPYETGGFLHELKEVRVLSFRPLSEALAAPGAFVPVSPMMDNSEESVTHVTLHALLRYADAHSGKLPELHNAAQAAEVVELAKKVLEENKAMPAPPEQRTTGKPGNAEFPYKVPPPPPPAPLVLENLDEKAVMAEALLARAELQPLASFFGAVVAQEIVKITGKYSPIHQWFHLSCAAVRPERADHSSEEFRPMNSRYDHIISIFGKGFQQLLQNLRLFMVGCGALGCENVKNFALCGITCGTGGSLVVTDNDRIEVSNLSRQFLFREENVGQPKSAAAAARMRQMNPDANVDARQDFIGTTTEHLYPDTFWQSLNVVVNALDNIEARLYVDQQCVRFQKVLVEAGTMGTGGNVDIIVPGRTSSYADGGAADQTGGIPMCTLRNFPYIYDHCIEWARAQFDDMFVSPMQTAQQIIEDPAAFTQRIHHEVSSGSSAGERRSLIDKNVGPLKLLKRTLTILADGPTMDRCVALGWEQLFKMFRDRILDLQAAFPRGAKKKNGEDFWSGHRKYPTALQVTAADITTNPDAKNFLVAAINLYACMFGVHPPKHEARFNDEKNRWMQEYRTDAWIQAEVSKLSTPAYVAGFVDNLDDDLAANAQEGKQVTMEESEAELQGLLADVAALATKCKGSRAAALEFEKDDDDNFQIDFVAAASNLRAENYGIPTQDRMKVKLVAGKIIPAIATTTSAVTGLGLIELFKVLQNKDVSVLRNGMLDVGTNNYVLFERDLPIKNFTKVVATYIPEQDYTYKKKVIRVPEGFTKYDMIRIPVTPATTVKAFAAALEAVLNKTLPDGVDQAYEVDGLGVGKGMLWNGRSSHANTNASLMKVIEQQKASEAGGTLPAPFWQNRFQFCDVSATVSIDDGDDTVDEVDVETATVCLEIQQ
The experiment in a line: Leishmania donovani Ubiquitin Activating Enzyme (LdE1). Particulars: 30 µM. The class given is functional.

Experiment [3] concerns the target AMP-activated protein kinase, AMPK (Homo sapiens) (UniProt P54646+O43741+P54619+Q9UGJ0+Q9Y478+Q13131+Q9UGI9). The experiment in a line: AMP-dependent Kinase enzyme assay. An in vitro enzyme assay that detects ADP turnover that is directly proportional to AMPK activity. This uses naive AMPK that is activated during the assay with MK-8722. It is filed as functional. The conditions noted are these: 30 µM.

Experiment [4] concerns the target Sialic acid-binding Ig-like lectin 9 (Homo sapiens) (UniProt Q9Y336). The experiment in a line: Hs-Siglec9 ALPHAscreen SOP 20170721. Particulars: 10 µM. A general note: Bead proximity is the source of the signal in Alpha formats.
The next experiment concerns Trypanosoma cruzi. Briefly: Trypanosoma cruzi phosphomannomutase and mannose-1-phosphate guanylyltransferase assay. The class given is functional. The conditions noted are these: 10 µM.
Experiment [5] deals with T2, Arginase-2, mitochondrial (Homo sapiens) (UniProt P78540).
T2 sequence (whole entry): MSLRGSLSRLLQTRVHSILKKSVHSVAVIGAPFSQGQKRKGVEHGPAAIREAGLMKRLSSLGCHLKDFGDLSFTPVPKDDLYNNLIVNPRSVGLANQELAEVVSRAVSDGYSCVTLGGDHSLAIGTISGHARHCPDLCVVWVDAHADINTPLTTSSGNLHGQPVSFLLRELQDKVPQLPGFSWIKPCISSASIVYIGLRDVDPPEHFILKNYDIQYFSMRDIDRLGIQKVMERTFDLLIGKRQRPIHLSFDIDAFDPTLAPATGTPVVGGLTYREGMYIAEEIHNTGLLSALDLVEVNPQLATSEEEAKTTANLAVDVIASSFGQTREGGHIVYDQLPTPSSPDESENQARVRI
Briefly: in vitro enzyme assay to detect the production of urea directly proportional to the activity of Arginase II. Also: in the data most compounds retested in dose-response had high values. Particulars: 33.3 µM. The class given is functional.

Experiment [6] addresses T3, Proteasome subunit beta (Trypanosoma cruzi) (UniProt O96673).
T3 sequence (whole entry): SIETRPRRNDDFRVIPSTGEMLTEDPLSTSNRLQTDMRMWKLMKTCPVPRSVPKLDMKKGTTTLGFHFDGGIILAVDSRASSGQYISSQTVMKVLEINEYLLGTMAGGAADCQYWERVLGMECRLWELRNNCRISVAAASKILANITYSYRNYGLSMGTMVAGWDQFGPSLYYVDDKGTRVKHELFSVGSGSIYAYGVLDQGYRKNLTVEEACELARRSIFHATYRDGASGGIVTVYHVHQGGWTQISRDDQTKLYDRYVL
The experiment in a line: Trypanosoma cruzi proteasome chymotrypsin-like activity (TcProtChymo) assay. Also: in the data most compounds retested in dose-response had high values. The class given is functional. The conditions noted are these: 9.37 µM.

For another experiment, the species on record is Homo sapiens. The experiment in a line: To identify inhibition of the IFN signalling (Jak-Stat) pathway via expression of an eGFP reporter gene under the control of an IFN-stimulated response element (ISRE) containing MxA promoter. The class given is functional. The conditions noted are these: 30 µM. Background: A reporter such as luciferase makes a cellular process visible.

Experiment [7] deals with T4, Tyrosyl-tRNA synthetase, putative (Trypanosoma cruzi (strain CL Brener)) (UniProt Q4DSP6).
T4 sequence (whole entry): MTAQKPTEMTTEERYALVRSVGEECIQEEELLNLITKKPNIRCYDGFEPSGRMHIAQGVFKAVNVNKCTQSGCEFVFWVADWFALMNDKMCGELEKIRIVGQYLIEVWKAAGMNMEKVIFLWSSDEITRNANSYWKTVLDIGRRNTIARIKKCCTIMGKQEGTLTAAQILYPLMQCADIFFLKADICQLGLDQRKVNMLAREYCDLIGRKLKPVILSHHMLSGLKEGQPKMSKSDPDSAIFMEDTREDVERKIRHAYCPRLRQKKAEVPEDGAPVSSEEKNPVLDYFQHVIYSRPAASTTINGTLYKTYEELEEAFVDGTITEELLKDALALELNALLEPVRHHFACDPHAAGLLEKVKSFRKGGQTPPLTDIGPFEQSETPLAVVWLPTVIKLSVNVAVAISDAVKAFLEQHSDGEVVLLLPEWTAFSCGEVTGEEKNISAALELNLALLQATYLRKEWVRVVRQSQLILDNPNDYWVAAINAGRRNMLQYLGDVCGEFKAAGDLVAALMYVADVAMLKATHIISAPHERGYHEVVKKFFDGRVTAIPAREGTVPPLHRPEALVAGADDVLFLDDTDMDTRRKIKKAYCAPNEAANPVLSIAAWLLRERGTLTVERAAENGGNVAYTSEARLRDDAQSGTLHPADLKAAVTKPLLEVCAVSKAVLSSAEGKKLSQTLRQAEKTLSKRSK
Briefly: Trypanosoma cruzi tyrosyl tRNA synthetase (TcYRS) _High Tyrosine SOP. Also: in the data most compounds retested in dose-response had high values. It is filed as functional. The conditions noted are these: 30 µM.

For experiment [8], the target named is T4, Tyrosyl-tRNA synthetase, putative (Trypanosoma cruzi (strain CL Brener)). The experiment in a line: Trypanosoma cruzi tyrosyl tRNA synthetase (TcYRS) SOP. The class given is functional. The conditions noted are these: 30 µM.
Experiment [9] addresses Chromo domain-containing protein 1 (Saccharomyces cerevisiae (strain ATCC 204508 / S288c) (Baker's yeast)) (UniProt P32657). The experiment in a line: ScCHD-1 Enzyme Inhibition Assay. Also: in the data most compounds retested in dose-response had high values. It is filed as functional. The conditions noted are these: 30 µM.

Molecules are shown by their SMILES. For some assays here: Potency and affinity values are given separately.

Chain of Sialic acid-binding Ig-like lectin 9 (Homo sapiens) (Q9Y336 whole entry): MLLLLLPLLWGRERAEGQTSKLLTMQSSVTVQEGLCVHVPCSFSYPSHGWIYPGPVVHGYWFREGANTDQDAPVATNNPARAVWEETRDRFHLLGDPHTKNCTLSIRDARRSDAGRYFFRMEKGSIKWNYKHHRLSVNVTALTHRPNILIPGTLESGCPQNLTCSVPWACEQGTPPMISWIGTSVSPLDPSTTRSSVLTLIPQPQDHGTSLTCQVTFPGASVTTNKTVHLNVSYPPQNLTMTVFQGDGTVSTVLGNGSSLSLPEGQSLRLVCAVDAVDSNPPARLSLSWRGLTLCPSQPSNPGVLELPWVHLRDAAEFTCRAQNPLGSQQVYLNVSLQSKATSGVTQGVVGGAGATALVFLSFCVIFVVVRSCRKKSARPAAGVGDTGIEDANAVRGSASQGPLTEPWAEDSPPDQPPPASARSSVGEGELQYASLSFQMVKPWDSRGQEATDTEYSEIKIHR
Chain of Chromo domain-containing protein 1 (Saccharomyces cerevisiae (strain ATCC 204508 / S288c) (Baker's yeast)) (P32657 whole entry, the tested form may be a part): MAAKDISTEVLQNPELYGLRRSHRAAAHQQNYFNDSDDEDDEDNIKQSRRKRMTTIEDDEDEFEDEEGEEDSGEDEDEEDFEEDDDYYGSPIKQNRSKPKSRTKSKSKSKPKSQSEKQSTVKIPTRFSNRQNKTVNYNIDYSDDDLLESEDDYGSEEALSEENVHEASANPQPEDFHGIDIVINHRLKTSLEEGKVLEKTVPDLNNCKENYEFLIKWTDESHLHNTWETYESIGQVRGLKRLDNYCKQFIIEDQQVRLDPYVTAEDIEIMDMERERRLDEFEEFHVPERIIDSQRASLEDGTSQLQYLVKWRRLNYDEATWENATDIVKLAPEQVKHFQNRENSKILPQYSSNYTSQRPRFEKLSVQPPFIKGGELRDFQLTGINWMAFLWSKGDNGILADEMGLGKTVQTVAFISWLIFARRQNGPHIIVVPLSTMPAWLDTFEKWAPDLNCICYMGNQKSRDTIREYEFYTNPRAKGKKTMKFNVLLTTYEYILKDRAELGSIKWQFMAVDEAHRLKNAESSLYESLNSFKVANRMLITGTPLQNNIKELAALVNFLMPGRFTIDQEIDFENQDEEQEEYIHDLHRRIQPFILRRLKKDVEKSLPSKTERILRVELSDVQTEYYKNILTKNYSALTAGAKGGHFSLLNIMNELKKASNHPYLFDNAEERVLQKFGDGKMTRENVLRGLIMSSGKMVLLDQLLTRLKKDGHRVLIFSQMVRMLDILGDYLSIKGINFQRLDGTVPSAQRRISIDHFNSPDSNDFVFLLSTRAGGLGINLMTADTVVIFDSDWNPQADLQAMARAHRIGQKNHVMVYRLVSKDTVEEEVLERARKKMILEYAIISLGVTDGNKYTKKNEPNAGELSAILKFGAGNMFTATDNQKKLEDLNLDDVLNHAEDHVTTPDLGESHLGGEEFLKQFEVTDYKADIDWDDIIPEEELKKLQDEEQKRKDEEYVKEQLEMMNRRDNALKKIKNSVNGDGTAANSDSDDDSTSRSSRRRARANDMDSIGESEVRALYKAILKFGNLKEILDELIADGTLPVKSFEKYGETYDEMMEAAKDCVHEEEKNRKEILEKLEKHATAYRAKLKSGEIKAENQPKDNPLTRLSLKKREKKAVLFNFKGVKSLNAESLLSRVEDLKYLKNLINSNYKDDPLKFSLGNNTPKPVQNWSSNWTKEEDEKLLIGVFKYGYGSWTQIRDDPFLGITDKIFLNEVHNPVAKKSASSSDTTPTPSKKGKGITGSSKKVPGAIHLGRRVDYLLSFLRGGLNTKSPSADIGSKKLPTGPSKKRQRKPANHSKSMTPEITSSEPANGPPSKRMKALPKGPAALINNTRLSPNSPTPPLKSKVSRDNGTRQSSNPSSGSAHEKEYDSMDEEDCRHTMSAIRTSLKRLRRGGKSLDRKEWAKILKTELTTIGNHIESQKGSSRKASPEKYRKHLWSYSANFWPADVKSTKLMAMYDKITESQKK
Chain of Protein translocase subunit SecA (Escherichia coli (strain K12)) (P10408 whole entry): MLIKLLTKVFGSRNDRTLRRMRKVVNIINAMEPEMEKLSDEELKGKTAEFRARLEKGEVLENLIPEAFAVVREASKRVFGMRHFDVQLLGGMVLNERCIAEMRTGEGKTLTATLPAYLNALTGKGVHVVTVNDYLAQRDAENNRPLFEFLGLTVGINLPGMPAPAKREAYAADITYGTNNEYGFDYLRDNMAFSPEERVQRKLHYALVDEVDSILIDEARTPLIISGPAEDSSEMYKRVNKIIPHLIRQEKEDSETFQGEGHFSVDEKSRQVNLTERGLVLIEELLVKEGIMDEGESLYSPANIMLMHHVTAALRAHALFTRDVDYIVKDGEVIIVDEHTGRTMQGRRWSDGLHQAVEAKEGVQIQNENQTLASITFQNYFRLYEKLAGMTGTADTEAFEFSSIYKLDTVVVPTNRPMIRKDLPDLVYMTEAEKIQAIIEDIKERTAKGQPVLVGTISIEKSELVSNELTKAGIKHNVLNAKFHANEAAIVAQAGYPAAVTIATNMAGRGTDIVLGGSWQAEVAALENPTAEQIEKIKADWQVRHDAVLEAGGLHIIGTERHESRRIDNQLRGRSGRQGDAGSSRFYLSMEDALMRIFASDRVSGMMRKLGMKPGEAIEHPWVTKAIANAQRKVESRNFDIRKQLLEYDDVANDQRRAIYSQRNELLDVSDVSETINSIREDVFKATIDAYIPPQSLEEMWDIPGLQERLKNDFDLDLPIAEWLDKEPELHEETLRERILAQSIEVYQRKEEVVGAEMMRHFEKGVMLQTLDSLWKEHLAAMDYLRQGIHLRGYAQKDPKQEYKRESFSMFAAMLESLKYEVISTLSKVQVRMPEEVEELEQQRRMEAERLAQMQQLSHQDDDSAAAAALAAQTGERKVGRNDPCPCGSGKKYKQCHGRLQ

Take `c1cncc(OCc2nnn3c2CN(Cc2ccsc2)CCC3)c1`: the Percent Effect in experiment [1] was -3.57%; in [2], 2.67%; in experiment [3], -0.385%; in experiment [4] it was 1.61%; in the experiment with Trypanosoma cruzi it was 7.72%; in [5], -48.2%. Moreover, the Percent Effect in experiment [6] is 6.84%; in the experiment listed under Homo sapiens, 1.38%; in experiment [7] it was -3.12%; in experiment [8] it was -5%; in experiment [9], -5.39%.
Regarding `Cn1cc(C2CCCN2C(=O)CCCOc2ccc(F)cc2F)cn1` (stereo not given), the Percent Effect in experiment [1] is -6.14%; in experiment [2], 10.1%; in experiment [3] it was 1.86%; in experiment [4], 9.73%; in the experiment with Trypanosoma cruzi, -0.283%; in experiment [5], 1.9%. Moreover, the Percent Effect in experiment [6] was -3.36%; in the experiment filed under Homo sapiens, -0.895%; in experiment [7] it was 4.43%; in experiment [8] it was 3.8%; in [9], -1.53%.
For the molecule `Cc1nn(C)c(C)c1C1CCCN1C(=O)c1ccc(CN(C)C)cc1` (stereo not given), the Percent Effect in [1] is -0.183%; in experiment [2] it was 21.6%; in [3] it was 2.25%; in experiment [4] it was -4.88%; in the experiment with Trypanosoma cruzi it was 2.14%; in experiment [5] it was 0.554%. Moreover, the Percent Effect in experiment [6] is 11.1%; in the experiment listed under Homo sapiens, 11.4%; in experiment [7], -20.8%; in experiment [8], 23.2%; in [9], -6.46%.
Consider `Fc1cccc(CN2CCC(c3n[nH]c4ncccc34)CC2)c1F`, for which the Percent Effect in experiment [1] is -3.7%; in experiment [2] it was 9.46%; in [3] it was 25.8%; in experiment [4], 6.41%; in the experiment with Trypanosoma cruzi, 7.71%; in experiment [5], -1.16%. In addition, the Percent Effect in experiment [6] was 18.2%; in the experiment filed under Homo sapiens, 18.6%; in experiment [7], 3.23%; in [8] it was 14.3%; in [9] it was -10.6%.
Regarding `CN(C)c1ncccc1CNC(=O)N1CCCC1CN1CCCCC1` (stereo not given), the Percent Effect in [1] was -3.1%; in [2], 23.4%; in experiment [3], -3.23%; in [4], 0.716%; with Trypanosoma cruzi it was -2.25%; in [5] it was -0.356%. Moreover, the Percent Effect in [6] was 9.63%; in the experiment listed under Homo sapiens it was 3.33%; in [7] it was 7.77%; in experiment [8], 14.6%; in experiment [9], -9.2%.
In the case of `CC(C(=O)NCCOc1ccc2c(c1)OCO2)n1cncn1` (stereo not given), the Percent Effect in experiment [1] was -1.18%; in experiment [2], 20.2%; in experiment [3], -6.18%; in experiment [4], -3.69%; with Trypanosoma cruzi it was -2.17%; in experiment [5], 6.08%. In addition, the Percent Effect is 11.6% in experiment [6]; -12.4% in the experiment filed under Homo sapiens; 6.4% in experiment [7]; 13.9% in experiment [8]; -2.77% in experiment [9].
For `O=C(c1cccc2c1OCO2)N1CCCC(n2cccn2)C1` (stereo not given), the Percent Effect in experiment [1] is -4.91%; in experiment [2] it was 2.7%; in [3], -10.6%; in [4], 1.58%; in the experiment on Trypanosoma cruzi, -5.94%; in experiment [5], -1.2%. Moreover, the Percent Effect in [6] is 8.29%; in the experiment filed under Homo sapiens, 10.5%; in [7], 0.493%; in experiment [8], 3.7%; in [9], -1.47%.
With `O=C(Nc1cc(F)ccc1OCC1CCCO1)N1CCCC1` (stereo not given), the Percent Effect is -0.769% in experiment [1]; 2.6% in experiment [2]; -5.42% in experiment [3]; 10.4% in experiment [4]; 6.55% in the experiment with Trypanosoma cruzi; 3.56% in experiment [5]. The Percent Effect in [6] was -2.37%; in the experiment filed under Homo sapiens, -1.89%; in [7] it was 2.91%; in experiment [8], 14.6%; in [9], -5.42%.
Regarding `CCc1nc(C)c([C@H]2CN(C)C[C@@H]2C(=O)Nc2ccc(OC)cc2)[nH]1`, the Percent Effect is -5.53% in experiment [1]; 5.41% in experiment [2]; -1.46% in [3]; 2.65% in experiment [4]; 1.16% with Trypanosoma cruzi; -2.86% in experiment [5]. Also, the Percent Effect in experiment [6] was 8.28%; in the experiment filed under Homo sapiens, 1.5%; in experiment [7], 8.99%; in experiment [8], 12.2%; in experiment [9], -4.67%.
As for `O=C(NCCc1ccccn1)NC1CCN(c2ncccn2)CC1`, the Percent Effect is -2.63% in [1]; 16.4% in [2]; 1.28% in [3]; 3.94% in [4]; -1.59% in the experiment on Trypanosoma cruzi; 2% in experiment [5]. Further, the Percent Effect in [6] was 12.9%; in the experiment listed under Homo sapiens it was -1.99%; in experiment [7], 9.38%; in experiment [8] it was 23.5%; in experiment [9], -4.07%.
